In PubChem BioAssay (EPA / NIEHS):
Inconclusive results are not listed. Active and inactive are the calls of the source. How the source made its calls, unless noted: active means hit-call score of the fitted dose curve at least 0.9, where 1 is the maximum; inactive means score below 0.9.

Tests used:
[1] = ATG_PBREM_CIS: Attagene CIS-FACTORIAL HepG2 Assay for human Phenobarbital-responsive Enhancer Module (PBREM) (AID 2282955); conditions: HepG2 PBREM cis-reporter, Attagene multiplexed transcription; actives raise or lower the signal
Summary of the method: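 HepG2 cells transiently transfected with multiple cis-regulated reporter transcription units; endogenous factor activity at the PBREM element measured as reporter mRNA 24 h after dosing, via RT-PCR and capillary electrophoresis of fluorescent fragments; bidirectional fitting versus DMSO.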

[2] = biological target: Paired box protein Pax-6 (Homo sapiens) (UniProt P26367); test: ATG_Pax6_CIS: Attagene CIS-FACTORIAL HepG2 Assay for human Paired Box 6 (PAX6) (AID 2282956); conditions: HepG2 CIS-FACTORIAL PAX6 reporter transcription, RNA readout; actives raise or lower the signal
Paired box protein Pax-6 (Homo sapiens), sequence (P26367 whole entry, looked up): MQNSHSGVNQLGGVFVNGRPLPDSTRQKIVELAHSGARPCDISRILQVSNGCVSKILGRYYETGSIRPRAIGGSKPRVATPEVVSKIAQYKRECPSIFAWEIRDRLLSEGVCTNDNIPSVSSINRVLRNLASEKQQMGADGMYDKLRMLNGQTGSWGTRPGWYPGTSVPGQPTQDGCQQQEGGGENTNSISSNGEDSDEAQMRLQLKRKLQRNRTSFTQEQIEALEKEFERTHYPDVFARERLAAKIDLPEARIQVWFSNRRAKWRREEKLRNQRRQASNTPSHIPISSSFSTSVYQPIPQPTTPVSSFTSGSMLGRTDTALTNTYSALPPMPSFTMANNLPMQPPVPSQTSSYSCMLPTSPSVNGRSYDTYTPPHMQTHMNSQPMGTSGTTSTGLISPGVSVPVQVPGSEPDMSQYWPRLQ
Summary of the method: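 HepG2 cells transiently transfected with cis-promoter-driven multiplexed reporter units sensing endogenous transcription factor activity; 24 h chemical exposure. Reporter mRNA quantified by RT-PCR, 6-FAM labelling, HpaI digestion and capillary electrophoresis; bidirectional fit versus DMSO baseline.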

[3] = ATG_PXRE_CIS: Attagene CIS-FACTORIAL HepG2 Assay for human Pregnane X Receptor Element (PXRE) (AID 2282957); conditions: HepG2 Attagene CIS-FACTORIAL PXRE reporter, mRNA; actives raise or lower the signal
Summary of the method: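 Cis-element reporter mRNA in human hepatoma HepG2 cells is measured 24 h post-dosing by RT-PCR, primer-extension labeling and capillary electrophoresis; gain or loss of signal is fitted relative to DMSO.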

[4] = ATG_RORE_CIS: Attagene CIS-FACTORIAL HepG2 Assay for human RAR-related Orphan Receptor Element (RORE) (AID 2282959); conditions: HepG2 Attagene cis-factorial RORE reporter, mRNA; actives raise or lower the signal
Summary of the method: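 HepG2 cells transiently transfected with multiple cis-element reporter transcription units, exposed to chemical for 24 h. Reporter mRNA quantified by RT-PCR, 6-FAM primer-extension labeling, HpaI digestion and capillary electrophoresis; bidirectional fit versus DMSO baseline.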

[5] = ATG_Sox_CIS: Attagene CIS-FACTORIAL HepG2 Assay for human SRY-box transcription factor (SOX) (AID 2282960); conditions: HepG2 Attagene cis-factorial SOX reporter, mRNA; actives raise or lower the signal
Summary of the method: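 HepG2 cells transiently transfected with cis-element-driven multiple reporter transcription units, dosed 24 h; reporter mRNA measured by RT-PCR, FAM labelling, HpaI digestion and capillary electrophoresis. Bidirectional fit versus DMSO baseline.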

[6] = biological target: Transcription factor Sp1 (Homo sapiens) (UniProt P08047); test: ATG_Sp1_CIS: Attagene CIS-FACTORIAL HepG2 Assay for human Specificity Protein 1 (Sp1) (AID 2282961); conditions: HepG2 Sp1 cis-reporter transcription, actives raise or lower the signal
Transcription factor Sp1 (Homo sapiens), sequence (P08047 whole entry, looked up): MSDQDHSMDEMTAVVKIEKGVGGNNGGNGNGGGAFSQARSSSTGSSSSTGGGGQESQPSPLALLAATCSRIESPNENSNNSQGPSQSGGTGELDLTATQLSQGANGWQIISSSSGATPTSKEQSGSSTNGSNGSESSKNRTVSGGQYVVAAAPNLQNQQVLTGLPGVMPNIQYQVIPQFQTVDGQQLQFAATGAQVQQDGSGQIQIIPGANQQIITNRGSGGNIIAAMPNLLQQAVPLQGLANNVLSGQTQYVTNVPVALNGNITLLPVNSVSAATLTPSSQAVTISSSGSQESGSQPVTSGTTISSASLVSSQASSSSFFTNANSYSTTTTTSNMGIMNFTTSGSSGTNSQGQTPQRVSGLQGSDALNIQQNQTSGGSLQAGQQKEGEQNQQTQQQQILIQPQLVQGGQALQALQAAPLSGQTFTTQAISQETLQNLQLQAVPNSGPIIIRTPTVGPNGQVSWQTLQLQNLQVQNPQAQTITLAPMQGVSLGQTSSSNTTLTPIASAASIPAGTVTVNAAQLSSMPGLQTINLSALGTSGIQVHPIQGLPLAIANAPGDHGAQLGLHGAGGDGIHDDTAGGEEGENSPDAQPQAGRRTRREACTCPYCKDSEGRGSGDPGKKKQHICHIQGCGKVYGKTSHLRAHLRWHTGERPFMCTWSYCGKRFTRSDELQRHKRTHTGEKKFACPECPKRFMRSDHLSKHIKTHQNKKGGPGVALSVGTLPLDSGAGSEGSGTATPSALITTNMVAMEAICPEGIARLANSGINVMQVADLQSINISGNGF
Summary of the method: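 HepG2 cells transiently transfected with multiple reporter transcription units driven by cis-regulatory elements; Sp1-responsive reporter mRNA measured 24 h after dosing by RT-PCR and capillary electrophoresis fluorescence, fitted bidirectionally against DMSO baseline.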

[7] = ATG_SREBP_CIS: Attagene CIS-FACTORIAL HepG2 Assay for human Sterol Regulatory Element Binding (SREBP) (AID 2282962); conditions: HepG2 Attagene cis-factorial SREBP reporter, mRNA; actives raise or lower the signal
Summary of the method: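 HepG2 cells transiently transfected with multiplexed cis-promoter reporter units sensing endogenous transcription factors; reporter mRNA measured 24 h after dosing by RT-PCR, 6-FAM labeling, HpaI digestion and capillary electrophoresis. Bidirectional fit versus DMSO.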

[8] = biological target: Signal transducer and activator of transcription 3 (Homo sapiens) (UniProt P40763); test: ATG_STAT3_CIS: Attagene CIS-FACTORIAL HepG2 Assay for human Signal Transducer and Activator of Transcription 3 (STAT3) (AID 2282963); conditions: HepG2, Attagene cis-factorial STAT3 reporter transcription; actives raise or lower the signal
Signal transducer and activator of transcription 3 (Homo sapiens), sequence (P40763 whole entry, looked up): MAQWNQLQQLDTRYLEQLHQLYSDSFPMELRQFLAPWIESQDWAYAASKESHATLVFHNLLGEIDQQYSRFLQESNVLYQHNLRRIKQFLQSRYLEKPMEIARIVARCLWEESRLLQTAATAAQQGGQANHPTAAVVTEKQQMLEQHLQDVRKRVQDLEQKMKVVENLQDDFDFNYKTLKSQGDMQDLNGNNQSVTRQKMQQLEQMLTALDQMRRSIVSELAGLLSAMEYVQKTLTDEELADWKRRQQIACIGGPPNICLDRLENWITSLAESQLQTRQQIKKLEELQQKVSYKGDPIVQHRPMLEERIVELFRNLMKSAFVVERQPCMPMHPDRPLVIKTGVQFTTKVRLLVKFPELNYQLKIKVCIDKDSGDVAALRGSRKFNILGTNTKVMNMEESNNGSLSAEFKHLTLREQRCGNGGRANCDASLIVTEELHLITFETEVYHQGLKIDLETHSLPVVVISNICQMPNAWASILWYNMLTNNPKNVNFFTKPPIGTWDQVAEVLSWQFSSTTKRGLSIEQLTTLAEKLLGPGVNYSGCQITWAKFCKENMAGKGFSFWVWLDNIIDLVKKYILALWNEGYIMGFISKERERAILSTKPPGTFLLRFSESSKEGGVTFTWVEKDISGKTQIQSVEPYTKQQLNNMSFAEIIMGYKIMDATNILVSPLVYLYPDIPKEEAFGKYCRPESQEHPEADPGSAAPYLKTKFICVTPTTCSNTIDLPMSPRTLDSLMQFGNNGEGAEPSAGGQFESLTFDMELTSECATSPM
Summary of the method: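 HepG2 cells transiently transfected with cis-element-driven multiple reporter transcription units; after 24 h chemical exposure, reporter mRNA measured by RT-PCR, 6-FAM primer-extension labelling, HpaI digestion and capillary electrophoresis. Bidirectional fitting versus DMSO baseline.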

[9] = ATG_TA_CIS: Attagene CIS-FACTORIAL HepG2 Assay for human TA Basal Promoter (AID 2282964); conditions: HepG2 Attagene CIS-factorial TA basal promoter reporter; actives raise or lower the signal
Summary of the method: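 HepG2 cells transiently transfected with multiplexed cis-promoter reporter units, dosed 24 h. Reporter mRNA measured by RT-PCR, 6-FAM labelling, HpaI digestion and capillary electrophoresis; bidirectional fit versus DMSO baseline, serving as background control.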

[10] = ATG_TCF_b_cat_CIS: Attagene CIS-FACTORIAL HepG2 Assay for human T-Cell-Factor with beta-catenin (TCF/b-cat) (AID 2282965); conditions: HepG2 TCF/beta-catenin cis-reporter transcription, actives raise or lower the signal
Summary of the method: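 Using capillary electrophoresis as the read-out, labelled reporter cDNA fragments from transiently transfected HepG2 were sized and quantified. Exposure lasted 24 hours; activity in either direction was referenced to DMSO.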

[11] = ATG_TAL_CIS: Attagene CIS-FACTORIAL HepG2 Assay for human TAL Basal Promoter (AID 2282966); conditions: HepG2 Attagene cis-factorial TAL promoter reporter; actives raise or lower the signal;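 further: background control endpoint measuring basal TAL promoter reporter mRNA not a specific factor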
Summary of the method: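 In this cell-based multiplex, HepG2 liver cells bearing cis-promoter reporter constructs are dosed for 24 hours. Total RNA is reverse-transcribed and amplified, labelled fragments are sized by capillary electrophoresis, and signal changes are fitted bidirectionally versus DMSO.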

[12] = ATG_TGFb_CIS: Attagene CIS-FACTORIAL HepG2 Assay for human Transforming Growth Factor (TGF) (AID 2282967); conditions: HepG2 Attagene CIS TGFb reporter, mRNA transcription; actives raise or lower the signal
Summary of the method: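 HepG2 cells transiently transfected with cis-promoter-driven multiplexed reporter units; 24 h compound exposure. Reporter mRNA measured by RT-PCR, 6-FAM labeling, HpaI digestion and capillary electrophoresis; bidirectional fit versus DMSO baseline.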

[13] = biological target: Nuclear receptor subfamily 1 group I member 3 (Homo sapiens) (UniProt Q14994); test: ATG_CAR_TRANS: Attagene TRANS-FACTORIAL HepG2 Assay for human Constitutive Androstane Receptor (CAR) (AID 2282969; active means hit-call score of the fitted dose curve at least 0.9, where 1 is the maximum;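 further: activators raise reporter mRNA above DMSO so AC50 marks induction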); conditions: HepG2 Attagene TRANS-FACTORIAL CAR reporter
Nuclear receptor subfamily 1 group I member 3 (Homo sapiens), sequence (Q14994 whole entry, looked up, the tested form may be a part): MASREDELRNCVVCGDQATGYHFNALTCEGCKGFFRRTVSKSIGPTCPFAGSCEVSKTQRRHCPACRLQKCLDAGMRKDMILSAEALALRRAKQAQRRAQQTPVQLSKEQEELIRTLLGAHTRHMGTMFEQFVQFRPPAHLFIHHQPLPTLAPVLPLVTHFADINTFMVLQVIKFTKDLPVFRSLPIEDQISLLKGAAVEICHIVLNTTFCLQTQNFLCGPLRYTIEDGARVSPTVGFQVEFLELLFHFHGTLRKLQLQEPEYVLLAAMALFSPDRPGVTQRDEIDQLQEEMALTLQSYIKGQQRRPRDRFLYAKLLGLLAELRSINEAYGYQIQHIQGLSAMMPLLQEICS
Summary of the method: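 HepG2 cells transiently transfected with multiplexed GAL4-UAS reporter units expressing chimeric NR-Gal4 proteins; compound exposure 24 h. Reporter mRNA measured by RT-PCR, 6-FAM labelling, HpaI digestion and capillary electrophoresis; gain-of-signal fitted against DMSO baseline.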

[14] = biological target: Estrogen receptor (Homo sapiens) (UniProt P03372); test: ATG_ERa_TRANS: Attagene TRANS-FACTORIAL HepG2 Assay for human Estrogen Receptor alpha (ERa) (AID 2282970; active means hit-call score of the fitted dose curve at least 0.9, where 1 is the maximum); conditions: HepG2 Attagene TRANS ERa GAL4 reporter, mRNA
Estrogen receptor (Homo sapiens), sequence (P03372 whole entry, looked up, the tested form may be a part): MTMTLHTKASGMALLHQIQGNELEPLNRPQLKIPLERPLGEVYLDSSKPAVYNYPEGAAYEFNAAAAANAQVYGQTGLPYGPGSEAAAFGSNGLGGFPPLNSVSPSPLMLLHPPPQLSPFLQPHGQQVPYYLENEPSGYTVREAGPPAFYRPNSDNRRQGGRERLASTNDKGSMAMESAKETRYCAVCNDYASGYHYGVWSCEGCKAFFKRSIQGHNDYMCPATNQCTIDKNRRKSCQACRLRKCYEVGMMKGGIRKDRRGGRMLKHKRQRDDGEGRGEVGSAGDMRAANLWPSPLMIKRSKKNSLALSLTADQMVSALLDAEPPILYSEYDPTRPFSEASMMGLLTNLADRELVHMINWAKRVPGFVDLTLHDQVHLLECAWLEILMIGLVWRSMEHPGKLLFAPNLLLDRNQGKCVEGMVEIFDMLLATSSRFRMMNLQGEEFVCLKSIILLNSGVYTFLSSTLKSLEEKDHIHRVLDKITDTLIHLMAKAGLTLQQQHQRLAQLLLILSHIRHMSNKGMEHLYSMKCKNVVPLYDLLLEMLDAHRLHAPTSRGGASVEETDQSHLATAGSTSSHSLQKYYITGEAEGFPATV
Summary of the method: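 After 24 h of compound treatment, RNA from HepG2 cells bearing transfected GAL4-UAS reporter constructs is converted to cDNA, amplified and fluorescently labelled. Capillary electrophoresis resolves the ERa-linked reporter; DMSO serves as negative control.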

[15] = biological target: X-box-binding protein 1 (Homo sapiens) (UniProt P17861); test: ATG_Xbp1_CIS: Attagene CIS-FACTORIAL HepG2 Assay for human X-box Binding Protein 1 (XBP1) (AID 2282972); conditions: HepG2 XBP1 cis-element reporter, Attagene multiplex; actives raise or lower the signal
X-box-binding protein 1 (Homo sapiens), sequence (P17861 whole entry, looked up): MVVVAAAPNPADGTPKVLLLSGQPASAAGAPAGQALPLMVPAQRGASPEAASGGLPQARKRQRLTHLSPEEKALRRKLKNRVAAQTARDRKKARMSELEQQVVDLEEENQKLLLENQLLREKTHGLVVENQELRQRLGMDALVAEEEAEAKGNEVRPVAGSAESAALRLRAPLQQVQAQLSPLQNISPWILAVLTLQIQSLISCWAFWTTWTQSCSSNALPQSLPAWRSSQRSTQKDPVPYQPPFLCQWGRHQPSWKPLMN
Summary of the method: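 HepG2 cells transiently transfected with multiple cis-element reporter units report endogenous TF activity; 24 h exposure, then reporter mRNA measured by RT-PCR, 6-FAM labelling, HpaI digestion and capillary electrophoresis. Bidirectional fitting versus DMSO.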

[16] = ATG_GAL4_TRANS: Attagene TRANS-FACTORIAL HepG2 Assay for GAL4 (Internal Marker) (AID 2282976; active means hit-call score of the fitted dose curve at least 0.9, where 1 is the maximum); conditions: HepG2 Attagene TRANS GAL4 internal marker reporter
Summary of the method: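 RT-PCR/capillary electrophoresis readout of reporter mRNA. HepG2, transient MRTU transfection (GAL4-UAS reporters), 24 h compound exposure. Background-control endpoint, positive direction vs DMSO baseline.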

[17] = ATG_M_19_TRANS: Attagene TRANS-FACTORIAL HepG2 Assay for M19 Transcription Factor (Internal Marker) (AID 2282974; active means hit-call score of the fitted dose curve at least 0.9, where 1 is the maximum); conditions: HepG2 Attagene TRANS-FACTORIAL M19 internal marker reporter
Summary of the method: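 HepG2 cells transiently transfected with multiple GAL4-UAS reporter transcription units were exposed to chemicals for 24 h. Reporter mRNA was read by RT-PCR, 6-FAM primer extension, HpaI digestion and capillary electrophoresis; gain of signal fitted relative to DMSO.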

[18] = ATG_VDRE_CIS: Attagene CIS-FACTORIAL HepG2 Assay for human Vitamin D Receptor Element (VDRE) (AID 2282968); conditions: HepG2 VDRE cis-reporter transcription, actives raise or lower the signal
Summary of the method: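 HepG2 cells transiently transfected with cis-element reporter units, dosed 24 h; reporter mRNA measured by RT-PCR, 6-FAM labeling, HpaI digestion and capillary electrophoresis. Activity fitted bidirectionally against DMSO baseline.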

[19] = biological target: Steroid hormone receptor ERR1 (Homo sapiens) (UniProt P11474); test: ATG_ERRa_TRANS: Attagene TRANS-FACTORIAL HepG2 Assay for human Estrogen-Related Receptor alpha (ERRa) (AID 2282971; active means hit-call score of the fitted dose curve at least 0.9, where 1 is the maximum); conditions: HepG2 Attagene TRANS reporter, ERRa transactivation
Steroid hormone receptor ERR1 (Homo sapiens), sequence (P11474 whole entry, looked up, the tested form may be a part): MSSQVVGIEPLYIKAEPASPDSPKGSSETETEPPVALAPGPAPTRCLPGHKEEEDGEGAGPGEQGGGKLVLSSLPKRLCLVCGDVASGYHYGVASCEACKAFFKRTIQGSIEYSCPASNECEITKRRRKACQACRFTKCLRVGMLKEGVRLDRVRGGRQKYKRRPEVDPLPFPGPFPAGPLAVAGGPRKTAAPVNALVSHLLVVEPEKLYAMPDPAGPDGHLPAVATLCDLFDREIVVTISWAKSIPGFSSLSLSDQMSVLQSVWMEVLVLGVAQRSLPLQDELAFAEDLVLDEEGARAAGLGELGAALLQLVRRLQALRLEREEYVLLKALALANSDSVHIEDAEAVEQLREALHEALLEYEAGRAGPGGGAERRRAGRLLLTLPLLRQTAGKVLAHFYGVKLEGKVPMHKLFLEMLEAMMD
Summary of the method: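 Transfected HepG2, 24 h dosing, ERRa-Gal4 chimera driving GAL4-UAS reporter. Readout: reporter mRNA via RT-PCR plus capillary electrophoresis (fluorescence). Positive direction vs DMSO control.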

Measured: AC50

CC1=C(O)C(=O)C(C)O1 (configuration not stated)
not listed: [17] | [18] | [19]
inactive: all other assays above

CN(C)c1ccc2nc3ccc(=[N+](C)C)cc-3sc2c1
active: [3] 3.95 µM
not listed: [4] | [16] | [18] | [19]
inactive: all other assays above

C=C1C[C@H]2[C@@H]3C=C(C)C4=CC(=O)CC[C@]4(C)[C@H]3CC[C@]2(C)[C@@]1(OC(C)=O)C(C)=O
inactive: [4] | [5] | [12] | [17] | [16]
active: [1] 113 µM | [2] 63 µM | [3] 3.44 µM | [9] 50.8 µM | [11] 52.8 µM | [15] 88 µM

C=CC(=O)OCCCCCCCCCC
active: [3] 26.4 µM
not listed: [6] | [7] | [10]
inactive: all other assays above

C1CNCCN1
not listed: [13] | [17] | [19]
inactive: all other assays above

CC(C)c1ccc2ncccc2c1
active: [3] 27.9 µM
not listed: [6] | [17] | [18]
inactive: all other assays above

CC(C)OC(=O)c1ccccc1
not listed: [13] | [16] | [17] | [19]
inactive: all other assays above

CCCCOCCOC(=O)COc1ccc(Cl)cc1Cl
active: [3] 39.9 µM
not listed: [8] | [13] | [14] | [19]
inactive: all other assays above

CCOc1ccc(NC(N)=O)cc1
not listed: [4] | [17] | [19]
inactive: all other assays above

CC(C)CCOCc1ccccc1
not listed: [17]
inactive: all other assays above

CCCCNC(=S)NCCCC
active: [3] 38 µM
not listed: [4] | [13] | [17] | [19]
inactive: all other assays above

CC(=O)CC(=O)Nc1ccccc1C
not listed: [4] | [14] | [16] | [17]
inactive: all other assays above

CC(C)(c1ccccc1)c1ccc(Nc2ccc(C(C)(C)c3ccccc3)cc2)cc1
active: [3] 2.03 µM
not listed: [16] | [18] | [19]
inactive: all other assays above

O=C1CCCN1C1CCCCC1
active: [3] 57.1 µM
not listed: [16] | [19]
inactive: all other assays above
